An excerpt weighted towards active compounds, which were near 3.5% of everything screened.
TEAD-YAP inh – TEAD-YAP interaction inhibition | 640,000 tested, 1.4% active | inhibition, % at 9.12 µM | HEK-TIYL cells, TEAD-Gal4/YAP UAS-luciferase luminescence | AID 1259422; in the data active = inhibition above about 32%;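 also: 0% = median of test compound wells and 100% = reference inhibitor wells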
GPR151 activ – activators of human GPR151; PathHunter beta-arrestin GPR151 cells, luminescence; activation, % at 11.2 µM; 650,000 tested, 1% active; AID 1508602; in the data active = activation above about 4.9%;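 also: 0% = median of compound wells and 100% = cells with positive control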
FBW7 activator – activators of human E3 ligase FBW7; Q969H0; AlphaScreen FBW7–phospho-cyclin E peptide binding, activator screen; normalized activity (activation), % at 26.1 µM; 650,000 tested, 0.13% active; AID 1259310; in the data active = normalized activity above about 1.9%;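 also: purified mutant Fbw7 with reduced substrate affinity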
MITF primary – blocks human microphthalmia-associated transcription factor. O75030. AlphaScreen MITF homodimerization, bead proximity signal. inhibition, % at 2.6 µM. 650,000 tested, 0.91% active; in the data active = inhibition above about 50%;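 also: 0% = vehicle wells with protein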
Target sequence (O75030 whole entry, looked up): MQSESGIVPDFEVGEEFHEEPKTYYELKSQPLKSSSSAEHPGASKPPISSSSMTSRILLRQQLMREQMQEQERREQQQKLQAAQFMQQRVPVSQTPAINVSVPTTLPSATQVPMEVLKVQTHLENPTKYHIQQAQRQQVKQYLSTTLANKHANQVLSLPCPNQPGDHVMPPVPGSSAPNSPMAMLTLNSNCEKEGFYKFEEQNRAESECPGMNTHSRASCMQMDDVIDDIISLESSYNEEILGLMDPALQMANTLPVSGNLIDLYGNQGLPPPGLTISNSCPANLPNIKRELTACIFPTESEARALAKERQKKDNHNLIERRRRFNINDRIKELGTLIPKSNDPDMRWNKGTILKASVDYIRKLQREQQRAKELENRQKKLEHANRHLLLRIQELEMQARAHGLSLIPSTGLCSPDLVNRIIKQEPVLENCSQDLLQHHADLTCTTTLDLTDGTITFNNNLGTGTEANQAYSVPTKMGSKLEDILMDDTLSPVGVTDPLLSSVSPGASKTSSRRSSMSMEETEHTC
* hit, by the source's call; ! = not active in a repeat.

SMILES	TEAD-YAP inh	GPR151 activ	FBW7 activator	MITF primary
COc1ccccc1/C=C1/SC(=S)N(CCCCCC(=O)O)C1=O	58*	-1	0	2
COC(=O)c1ccc(-n2c(C)cc(/C=C(\C#N)C(=O)N3CCOCC3)c2C)cc1	1	0	0	13
CC(OC(=O)CCC(=O)c1ccc(F)cc1)C(N)=O (stereo not drawn)	6	1	0	1
O=C(O)COc1ccccc1/C=C1\C(=O)NC(=O)N(c2cccc([N+](=O)[O-])c2)C1=O	0	-2	0	55*
CCOC(=O)c1[nH]c2c([N+](=O)[O-])cc(OC)cc2c1-c1ccccc1	3	0	0	13
CC(=O)c1cccc(NC(=O)Nc2ccccc2)c1	-25	-1	0	0
CC1(C)CC(=O)C=C(NNC(=O)COc2ccccc2)C1	5	-1	1.9*!	15
C(=N\Nc1nc2ccccc2[nH]1)/c1ccccn1	95*	-8	-1	46
COc1cccc(/C=N/NC(=O)C(=O)NCc2cccnc2)c1O	6	-1	0	61*
COc1ccc(S(=O)(=O)N(CCc2ccccc2)CC(=O)Nc2cccc(Cl)c2C)cc1OC	-11	0	0	-5
CCOC(=O)c1ccc(NC(=O)CSc2nc3c(c(=O)n2C)SCC3)cc1	-8	1	0	-2
COCCOC(=O)c1[nH]c2c(c1C)C(=O)CC(c1cc(OC)ccc1OC)C2 (stereo not drawn)	44*	1	0	-2
Cc1ccc(C(=O)Nc2cccc(OC(=O)c3cccc(S(=O)(=O)N4CCC(C)CC4)c3)c2)cc1	68*	-3	1	11
CCOc1ccc(S(=O)(=O)NCc2ccncc2)cc1C	55*	0	0	-2
COc1cccc(/C=N/Nc2ncccc2[N+](=O)[O-])c1O	98*	-10	-1	26
O=C1C(Cl)=C(Nc2cccc(O)c2)C(=O)N1c1cccc(Cl)c1Cl	53*	-1	0	10
CC(=O)Nc1ccc(Nc2ccnc(Nc3ccc(C(F)(F)F)cc3)n2)cc1	60*	0	0	11
CC(C)n1cnc2c(NCc3nc4ccccc4[nH]3)nc(Nc3ccc(C(F)(F)F)cc3)nc21	56*	0	0	-16
O=C(NCCCN1CCCC1=O)C1c2ccccc2Oc2ccccc21	6	-1	1	15
CC1(C(=O)O)CCC(C(=O)Nc2ccc(Nc3ccccc3)cc2)C1(C)C (stereo not drawn)	-1	1	0	12
CCOc1ccc2c(c1)/C(=C1/SC(C(C)=O)=C(c3ccccc3)S1)C(=S)C(C)(C)N2	4	-1	0	7
Cc1cc(I)ccc1Nc1nc(NC2CCCCC2)nc(N2CCOCC2)n1	1	0	0	17
c1csc(C(c2nnnn2C2CCCCC2)N2CCN3CCCC3C2)c1 (stereo not drawn)	62*	-2	0	19
CCn1c(=O)cc(SCC(=O)NCc2cccs2)c2ccccc21	43*	0	0	13
O=C(COc1ccccc1-c1ccccc1)N/N=C/c1cccnc1	47*	-1	0	-2
SMILES	TEAD-YAP inh	GPR151 activ	FBW7 activator	MITF primary
Cc1ccc(C)c(OCC(=O)Nc2cccc(C(=O)NN3C(=O)c4ccccc4C3=O)c2)c1	-5	0	1	-11
CCCCNc1ncnc2ccc(Br)cc12	45*	3	0	-6
O=C(/C=C/c1ccccc1Cl)NC(=S)NNC(=O)c1cccs1	-51	5	0	11
COc1ccccc1CNC(=O)COc1ccccc1	-24	4	0	0
CCOc1cc([N+](=O)[O-])cc(/C=N/NC(=O)c2cc(C(C)(C)C)[nH]n2)c1O	25	0	0	66*
O=c1c2c(-c3ccccc3)csc2ncn1/N=C/c1ccc(O)c(O)c1O	11	-1	0	62*
COc1ccc(C(CCO)N2Cc3ccccc3C2)cc1 (stereo not drawn)	-1	0	0	3
CC(=O)Nc1ccc(-c2nc3cccnc3s2)cc1	47*	-4	0	12
Cc1onc(-c2ccccc2Cl)c1C(=O)Nc1ccc(-c2nc3ccccc3[nH]2)cc1	33*	4	0	-3
O=C(NCc1ccc2c(c1)OCO2)c1cc2cc(Br)ccc2oc1=O	7	0	0	-10
O=C(NC1c2ccccc2-c2ccccc21)c1cccc([N+](=O)[O-])c1	54*	-1	0	-2
CCn1c(SCC(=O)N2CCN(c3ccccc3)CC2)nnc1-c1ccccc1O	34*	3	0	9
O=C(Nc1ccccc1C(F)(F)F)c1ccc(NC(=O)c2ccco2)cc1	-19	-1	0	5
Cc1ccc(OCCCCCNCCO)cc1	1	-1	0	-28
O=C(NCCc1ccc(O)cc1)c1cccc(-c2ccc(N3CCOCC3)nc2)n1	46*	-1	0	-2
COc1ccc(CCn2c(=S)[nH]c3nccnc3c2=O)cc1OC	40*	0	0	-1
O=C(O)c1ccc2c(c1)C1C=CCC1C(c1ccc([N+](=O)[O-])cc1)N2 (stereo not drawn)	15	-2	0	84*
COc1cc(Nc2cc(C)nc(Nc3ccccc3)n2)cc(OC)c1OC	47*	1	0	2
COc1ccccc1NC(=O)c1ccccc1NC(=O)c1cc(OC)c(OC)c(OC)c1	55*	1	0	4
Nc1cccc(-c2nc(NCc3nc4ccccc4[nH]3)c3ncn(-c4ccccc4)c3n2)c1	35*	-1	0	14
CCC(Sc1ccc2nnc(-c3ccccn3)n2n1)C(=O)OC (stereo not drawn)	-14	2	7.2*	15
CN(C)c1ccc2c3c(cccc13)C(=O)N(CCO)C2=O	-20	-1	0	-4
C/C(CC(=O)Nc1ccccc1C#N)=N\NC(=O)c1ccncc1	6	1	1.9*	9
CCC(C)(C)c1ccc(OCCCC[n+]2ccc(C)cc2)c(C(C)(C)CC)c1	45*	0	0	-8
Cc1cc(-c2cnc(N3CCOCC3)nc2C2CCNCC2)on1	-22	0	1	-7
SMILES	TEAD-YAP inh	GPR151 activ	FBW7 activator	MITF primary
CCCN1CCN(c2cc(NCCO)c3c4c(onc24)-c2ccccc2C3=O)CC1	21	-2	0	24
O=C(N/N=C/c1ccccc1O)c1ccccc1[N+](=O)[O-]	4	1	-1	14
Cc1cc2c(=O)n(C)c(SCC#N)nc2s1	3	0	0	-2
Cc1ccc(C(=O)N/C(=C\c2cccs2)C(=O)N2CCCN(C)CC2)cc1C	4	4	0	-11
O=C(N/N=C/c1cccc(O)c1)c1ccc(F)cc1	35*	-1	0	8
O=C(N/N=C/c1ccc(Cl)cc1Cl)c1ccccc1O	-43	-1	0	8
Cc1ccc(NC2OC(C)C(O)C(O)C2O)cc1C (stereo not drawn)	11	-2	2.5*	4
CCc1n[n+](CC(=O)c2ccccc2)c(N)s1	57*	-9	0	11
O=C(CC(NCCO)C(=O)O)Nc1ccc(Cl)c(Cl)c1 (stereo not drawn)	6	3	0	0
O=C(N/N=C/c1cccc(O)c1O)c1nn(Cc2ccccc2)c(=O)c2ccccc12	-17	-1	-1	25
CCN(CC)CCNc1c2c(nc3nnnn13)CCCC2	3	0	0	11
O=C1CCCN1CCCNc1nc(Nc2ncccn2)nc2c1ncn2-c1ccccc1	3	-1	0	-8

Assay outcomes: PubChem BioAssay, The Scripps Research Institute Molecular Screening Center
